# Reference: PubChem BioAssay (Tox21)
# Unmarked numbers belong to inactive results. Records with an inconclusive call do not appear. Entries that show only a call come without a potency. Active and inactive are the calls of the source. Unless noted, calls come from the whole dose curve.
# Experiments:
# [1] = Nuclear factor erythroid 2-related factor 2/antioxidant responsive element (Nrf2/ARE) small molecule agonists: qHTS cell viability counter screen in human keratinocytes (AID 1919968; active = well fitted curve in the direction sought with a large enough effect in the repeat runs; an effect the other way counts as inactive or inconclusive; note: nearly all actives have a fitted effect of over 55% in size)
# How it was run: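 CellTiter-Fluor fluorescence, read 1 h after reagent, gave viability in the same wells as the ARE-luciferase assay. KeratinoSens cells (1,500/well) had 23 h compound exposure at 37 C/5% CO2 following 5 h plating.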
# [2] = Nuclear factor erythroid 2-related factor 2/antioxidant responsive element (Nrf2/ARE) small molecule agonists: luciferase reporter gene qHTS assay in human keratinocytes (AID 1919969); note: nearly all actives have a fitted effect of over 35% in size; note: potency is the fitted concentration of half-maximal effect
# [3] = molecular target: Gonadotropin-releasing hormone receptor (Homo sapiens) (UniProt P30968); test: Human gonadotropin-releasing hormone receptor (GnRHR) small molecule agonists, calcium flux assay in GnRHR-HEK293 cells (AID 1920063); note: nearly all actives have a fitted effect of over 35% in size
# Gonadotropin-releasing hormone receptor (Homo sapiens), sequence (P30968 whole entry, looked up): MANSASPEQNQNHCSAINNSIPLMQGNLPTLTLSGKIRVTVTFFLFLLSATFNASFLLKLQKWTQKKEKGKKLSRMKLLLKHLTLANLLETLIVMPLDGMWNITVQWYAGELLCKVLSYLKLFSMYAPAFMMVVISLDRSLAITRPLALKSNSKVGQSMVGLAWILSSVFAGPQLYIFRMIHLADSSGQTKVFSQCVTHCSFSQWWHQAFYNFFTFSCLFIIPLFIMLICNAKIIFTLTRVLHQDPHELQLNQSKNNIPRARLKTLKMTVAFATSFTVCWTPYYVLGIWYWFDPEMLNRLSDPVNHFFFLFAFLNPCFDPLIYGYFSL
# How it was run: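 Agonist mode: compounds at 15 concentrations, in triplicate, went onto calcium dye-loaded GnRHR-HEK293 cells. Intracellular calcium was then followed as 480/540 nm fluorescence at 1 s intervals over 3 min.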
# [4] = molecular target: KiSS-1 receptor (Homo sapiens) (UniProt Q969F8); test: Human kisspeptin (KISS1R) small molecule agonists, calcium flux assay in KISS1R-HEK293 cells (AID 1920064; active = well fitted curve in the direction sought with a large enough effect in the repeat runs; an effect the other way counts as inactive or inconclusive)
# KiSS-1 receptor (Homo sapiens), sequence (Q969F8 whole entry, looked up): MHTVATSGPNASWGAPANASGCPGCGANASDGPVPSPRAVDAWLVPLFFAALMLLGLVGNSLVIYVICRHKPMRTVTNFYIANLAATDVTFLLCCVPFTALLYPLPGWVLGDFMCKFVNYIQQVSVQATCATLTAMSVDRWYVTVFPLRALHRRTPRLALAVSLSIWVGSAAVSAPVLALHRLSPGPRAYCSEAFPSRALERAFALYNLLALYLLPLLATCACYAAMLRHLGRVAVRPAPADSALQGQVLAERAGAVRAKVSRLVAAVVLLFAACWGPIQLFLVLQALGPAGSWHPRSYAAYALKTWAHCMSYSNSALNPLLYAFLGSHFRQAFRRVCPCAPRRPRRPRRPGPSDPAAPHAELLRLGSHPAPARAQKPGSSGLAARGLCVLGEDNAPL
# How it was run: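 Agonist mode: intracellular calcium rise tracked at 1 s intervals over 3 min (480/540 nm) immediately after compound addition to dye-loaded KISS1R-HEK293 stable cells. Each compound tested at 15 concentrations in triplicate.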
# [5] = G protein-coupled receptor (GPCR) small molecule agonists, calcium flux assay: HEK293 wild type cell line counter screen (AID 1920065)
# How it was run: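 Calcium flux counter screen: compound added in agonist mode at 15 concentrations in triplicate to dye-loaded parental HEK293 cells. Fluorescence (480/540) read kinetically for 3 min; ATP served as positive control.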
# [6] = p53 small molecule agonists, cell-based qHTS assay with human liver microsomes (AID 1963577);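 note: p53 response element beta-lactamase reporter cells with liver microsomes plus NADPH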
# How it was run: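 In this qHTS, p53 response-element beta-lactamase cells receive test compound together with a microsome/NADPH activating system (0.5 mg/mL final each) and are incubated 16 h at 37 C before LiveBLAzer fluorescence detection.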
# [7] = p53 small molecule agonists, cell-based qHTS assay with rat liver microsomes (AID 1963578)
# How it was run: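 Agonist mode in p53RE-bla reporter cells, with compounds co-incubated 16 h at 37 C alongside 0.5 mg/mL rat liver microsomes and 0.5 mg/mL NADPH (final), followed by a 2 h LiveBLAzer detection step.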
# [8] = p53 small molecule agonists, cell-based qHTS assay with human liver microsomes: qHTS cell viability counter screen (AID 1963579); note: nearly all actives have a fitted effect of over 45% in size
# How it was run: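 Metabolically activated exposure: compounds, human liver microsomes and NADPH (0.5 mg/mL final apiece) were added to p53RE-bla cells seeded 5 h earlier, left 16 h at 37 C, and then assessed for viability by CellTiter-Glo luminescence.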
# [9] = p53 small molecule agonists, cell-based qHTS assay: qHTS cell viability counter screen (AID 1963581); note: nearly all actives have a fitted effect of over 45% in size
# How it was run: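 Counter screen read by CellTiter-Glo luminescence (ATP content, 30 min at room temperature), run in the same wells as the beta-lactamase reporter read. HCT-116 p53RE-bla cells saw compounds for 16 h at 37 C.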
# [10] = p53 small molecule agonists, cell-based qHTS assay (AID 1963582; active = well fitted activation curve with a large enough effect in the signal ratio in the repeat runs, not every such curve was filed as active; the % refers to the signal ratio)
# How it was run: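 Read-out is beta-lactamase FRET fluorescence after 2 h at room temperature with LiveBLAzer B/G substrate. p53 response element-bla cells were treated 16 h at 37 C with compounds in DMSO, added 5 h after seeding.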
# [11] = molecular target: 5-hydroxytryptamine receptor 2A (Homo sapiens) (UniProt P28223); test: 5-hydroxytryptamine receptor 2A (HTR2A) small molecule antagonists, cell-based qHTS assay (AID 1963586); note: nearly all actives have a fitted effect of over 45% in size; note: potency is the fitted concentration of half-maximal effect
# 5-hydroxytryptamine receptor 2A (Homo sapiens), sequence (P28223 whole entry, looked up): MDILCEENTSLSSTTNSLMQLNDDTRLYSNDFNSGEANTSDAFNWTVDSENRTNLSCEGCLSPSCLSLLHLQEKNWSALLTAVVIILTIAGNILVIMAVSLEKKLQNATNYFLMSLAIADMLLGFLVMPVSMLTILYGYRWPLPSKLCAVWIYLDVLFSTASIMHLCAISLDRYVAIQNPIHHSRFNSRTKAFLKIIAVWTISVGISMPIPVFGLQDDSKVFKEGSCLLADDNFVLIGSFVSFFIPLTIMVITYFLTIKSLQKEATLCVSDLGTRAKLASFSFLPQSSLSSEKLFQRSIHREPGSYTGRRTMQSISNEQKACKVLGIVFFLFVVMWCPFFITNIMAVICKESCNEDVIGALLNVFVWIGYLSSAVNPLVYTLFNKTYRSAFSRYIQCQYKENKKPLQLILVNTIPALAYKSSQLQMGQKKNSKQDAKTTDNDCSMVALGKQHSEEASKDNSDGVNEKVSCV
# How it was run: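 CHO cells stably expressing human HTR2A were plated for 18 h at 37 C, then loaded with calcium dye for 1 h. Compounds were preincubated 5 min at room temperature before DOI (4 nM solution) was added. Kinetic fluorescence was read for 3 min.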
# [12] = molecular target: 5-hydroxytryptamine receptor 2A (Homo sapiens) (UniProt P28223); test: 5-hydroxytryptamine receptor 2A (HTR2A) small molecule agonists, cell-based qHTS assay (AID 1963587); note: nearly all actives have a fitted effect of over 30% in size
# How it was run: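 Kinetic calcium-flux fluorescence (2 min, 1 sec intervals) after compound addition in agonist mode. HTR2A-CHO cells were cultured 18 h, then dye-loaded 1 h at 37 C.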
# [13] = molecular target: Muscarinic acetylcholine receptor M1 (Homo sapiens) (UniProt P11229); test: Cholinergic receptor muscarinic 1 (CHRM1) small molecule antagonists, cell-based qHTS assay (AID 1963588); note: nearly all actives have a fitted effect of over 40% in size
# Muscarinic acetylcholine receptor M1 (Homo sapiens), sequence (P11229 whole entry, looked up): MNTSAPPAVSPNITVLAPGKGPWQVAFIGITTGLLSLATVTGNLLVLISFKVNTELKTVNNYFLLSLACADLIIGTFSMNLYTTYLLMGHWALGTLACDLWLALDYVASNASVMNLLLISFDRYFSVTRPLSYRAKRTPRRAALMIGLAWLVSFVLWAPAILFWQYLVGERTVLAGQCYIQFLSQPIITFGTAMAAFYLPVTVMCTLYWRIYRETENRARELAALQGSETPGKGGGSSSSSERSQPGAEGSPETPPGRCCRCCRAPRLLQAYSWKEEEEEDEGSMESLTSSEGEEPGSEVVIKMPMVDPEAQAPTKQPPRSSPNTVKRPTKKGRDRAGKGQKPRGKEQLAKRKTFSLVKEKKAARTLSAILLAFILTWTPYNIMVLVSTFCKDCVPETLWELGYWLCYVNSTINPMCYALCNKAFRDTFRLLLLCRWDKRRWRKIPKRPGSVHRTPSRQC
# How it was run: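 Compounds were tested at 15 concentrations in three independent runs. Dye-loaded CHRM1-CHO cells were exposed 5 min at room temperature before stimulation by acetylcholine added at 50nM. Intracellular calcium was read kinetically on FDSS for 3 min.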
# [14] = molecular target: Muscarinic acetylcholine receptor M1 (Homo sapiens) (UniProt P11229); test: Cholinergic receptor muscarinic 1 (CHRM1) small molecule agonists, cell-based qHTS assay (AID 1963589); note: nearly all actives have a fitted effect of over 35% in size
# How it was run: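 Agonist-mode calcium-flux screen: compounds at 15 concentrations, three independent runs, were pin-transferred onto dye-loaded human CHRM1-CHO cells. Fluorescence was then recorded kinetically every second over minutes.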
# [15] = cAMP Responsive Elements (CRE) small molecule agonists, cell-based qHTS assay (AID 1963590)
# How it was run: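 Agonist mode: compound added to CRE-bla HEK 293T cells (2,000/well, 18 h after plating) for 3 h at 37 C/5% CO2. Reporter activity detected via FRET beta-lactamase substrate, 2 h room-temperature loading.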
# [16] = cAMP Responsive Elements (CRE) small molecule antagonists, cell-based qHTS assay (AID 1963591; active = well fitted inhibition curve with a large enough effect in the signal ratio in the repeat runs, not every such curve was filed as active; the % refers to the signal ratio)
# How it was run: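 Antagonist mode: compounds are added alongside the adenylyl cyclase activator NKH477 (0.25 uM final) to CRE-bla HEK293T cells for 3 h. LiveBLAzer FRET substrate, 2 h at room temperature, reports bla expression.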
# [17] = molecular target: Beta-2 adrenergic receptor (Homo sapiens) (UniProt P07550); test: Adrenergic beta2 receptor (ADRB2) small molecule antagonists, cell-based qHTS assay (AID 1963592); note: series mostly up to about 92 µM; nearly all actives have a fitted effect of over 50% in size
# Beta-2 adrenergic receptor (Homo sapiens), sequence (P07550 whole entry, looked up): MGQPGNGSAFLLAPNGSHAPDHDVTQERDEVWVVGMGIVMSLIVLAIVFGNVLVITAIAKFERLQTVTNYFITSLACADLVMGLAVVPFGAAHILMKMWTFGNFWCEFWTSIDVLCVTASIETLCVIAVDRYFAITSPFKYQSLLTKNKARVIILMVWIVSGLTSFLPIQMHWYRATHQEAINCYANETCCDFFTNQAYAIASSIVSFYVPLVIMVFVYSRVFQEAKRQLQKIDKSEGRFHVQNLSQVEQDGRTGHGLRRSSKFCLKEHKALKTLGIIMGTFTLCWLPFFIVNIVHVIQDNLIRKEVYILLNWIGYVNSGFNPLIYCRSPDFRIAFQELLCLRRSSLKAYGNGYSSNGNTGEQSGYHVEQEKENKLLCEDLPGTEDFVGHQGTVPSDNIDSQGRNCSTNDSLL
# How it was run: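 Assay format: CHO-ADRB2 cells, 18-20hr seeding at 37C/5% CO2, then compound plus 1nM isoproterenol agonist mix for 0.5hr RT. Homogeneous time-resolved fluorescence cAMP detection after 1hr, expressed as 665/615 nm ratio.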
# [18] = molecular target: D(2) dopamine receptor (Homo sapiens) (UniProt P14416); test: Dopamine D2 receptor (DRD2) small molecule agonists, cell-based qHTS assay (AID 1963594); note: nearly all actives have a fitted effect of over 35% in size
# D(2) dopamine receptor (Homo sapiens), sequence (P14416 whole entry, looked up): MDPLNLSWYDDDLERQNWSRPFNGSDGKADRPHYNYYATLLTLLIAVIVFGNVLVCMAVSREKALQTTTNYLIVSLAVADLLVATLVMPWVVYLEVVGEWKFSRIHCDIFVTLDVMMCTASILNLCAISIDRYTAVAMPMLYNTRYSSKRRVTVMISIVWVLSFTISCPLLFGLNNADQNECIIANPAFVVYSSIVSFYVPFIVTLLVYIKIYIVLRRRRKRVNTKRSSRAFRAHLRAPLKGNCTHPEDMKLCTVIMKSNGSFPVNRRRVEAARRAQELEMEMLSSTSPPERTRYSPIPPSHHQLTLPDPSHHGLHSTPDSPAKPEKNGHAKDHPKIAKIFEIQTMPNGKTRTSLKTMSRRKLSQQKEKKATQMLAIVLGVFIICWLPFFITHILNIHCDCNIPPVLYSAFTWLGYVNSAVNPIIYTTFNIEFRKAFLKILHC
# How it was run: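 cAMP accumulation in DRD2-HEK293 cells measured by HTRF after 1 h detection; compounds added 10 min before NKH477 (200nM […]) forskolin-analogue stimulation, 30 min at room temperature, with Ro20-1724 present at 0.1 mM final.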
# [19] = molecular target: D(2) dopamine receptor (Homo sapiens) (UniProt P14416); test: Dopamine D2 receptor (DRD2) small molecule antagonists, cell-based qHTS assay (AID 1963595; active = well fitted inhibition curve with a large enough effect in the signal ratio in the repeat runs, with a control signal flat; the % refers to the signal ratio)
# How it was run: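 Antagonist mode in DRD2-HEK293 cells: after compound addition with 0.1 mM Ro20-1724, cells received quinpirole (12 nM) and NKH477 (200 nM) for 30 min at room temperature; HTRF cAMP read after 1 h detection.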
SMILES,Potency [1],Potency [2],Potency [3],Potency [4],Potency [5],Potency [6],Potency [7],Potency [8],Potency [9],Potency [10],Potency [11],Potency [12],Potency [13],Potency [14],Potency [15],Potency [16],Potency [17],Potency [18],Potency [19]
C/C=C/c1ccc(OC)c(OC)c1,inactive,inactive,inactive,inactive,inactive,inactive,inactive,inactive,inactive,inactive,inactive,inactive,inactive,inactive,inactive,inactive,inactive,inactive,inactive
CC(C)(C)c1ccc(C=O)cc1,inactive,inactive,inactive,inactive,inactive,inactive,inactive,inactive,inactive,inactive,inactive,inactive,inactive,inactive,–,inactive,inactive,inactive,inactive
NC(=O)Cc1cccc2ccccc12,inactive,inactive,inactive,inactive,inactive,inactive,inactive,inactive,inactive,inactive,inactive,–,inactive,inactive,inactive,inactive,inactive,inactive,inactive
NCCC(O)(P(=O)(O)O)P(=O)(O)O,inactive,inactive,inactive,inactive,inactive,inactive,inactive,inactive,inactive,inactive,inactive,inactive,inactive,inactive,inactive,inactive,inactive,inactive,inactive
CC(C)CCCCCOC(=O)CS,inactive,inactive,inactive,inactive,inactive,inactive,inactive,inactive,inactive,inactive,1.88 µM (active),inactive,inactive,inactive,inactive,inactive,–,–,inactive
O=C(O)c1cc2ccccc2nc1C(=O)O,inactive,17.2 µM (active),inactive,inactive,inactive,inactive,inactive,inactive,inactive,inactive,inactive,inactive,inactive,inactive,inactive,inactive,inactive,inactive,inactive
CSc1nnc(C(C)(C)C)c(=O)[nH]1,inactive,inactive,inactive,inactive,inactive,inactive,inactive,inactive,inactive,inactive,–,inactive,inactive,inactive,–,inactive,–,inactive,–
